39 compounds from the supplement of paper PMC3484114 can be followed below.

± gives the standard deviation.

The subject of the experiment is OVCAR-3-derived ovarian cancer stem-like cells (spheroids). Briefly: cell growth relative to untreated control; higher = more growth (less inhibition). The settings on record: 2.29 µM; 96 h. The essentials:
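Stem-like cells derived from OVCAR-3 spheroids were dissociated with trypsin and seeded at 50,000 cells/mL in stem cell medium in ultra-low attachment 96-well plates, then preincubated for 24 h. Each compound was added at 2.29 uM to 4 replicate wells and left for 96 h at 37°C, 5% CO2. Viability came from TOX8 resazurin fluorescence (ex 560/em 590 nm) read after 4 h. Percent growth was expressed relative to untreated wells, after blank subtraction and removal of outliers by the Grubbs test.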
`COc1cc(C[C@H]2c3cc(OC)c(OC)cc3CCN2C)c(Oc2cc3c(cc2OC)-c2c(OC)c(OC)cc4c2[C@H](C3)N(C)CC4)cc1OC` yielded a cell growth of 77.8 ± 11%. Consider `N#CC(C#N)=Cc1ccc(Oc2ccccc2)cc1`, for which the cell growth turned out to be 86.2 ± 51%. The figure for `CN(C)c1nc(=NCc2ccco2)ss1` is 93.7 ± 7%; for `CCOC(=O)Nc1nc2ccc(Cn3cccc3)cc2[nH]1` it is 127 ± 20%. In the case of `CCOC(=O)Cc1c(C)c2cc(C(=O)c3ccccc3)c(O)cc2oc1=O` it was 98 ± 18%; in that of `CC(C)C1=CC2=CC[C@@H]3[C@](C)(CCC[C@@]3(C)C(=O)O)[C@H]2CC1`, 114 ± 10%; in that of `Nc1ncnc2c1nnn2[C@@H]1O[C@H](CO)[C@@H](O)[C@H]1O`, 23.1 ± 4.4%. The figure for `COc1ccc(/C=C2\N=C(c3ccccc3)OC2=O)c(OCc2ccccc2)c1` is 69.7 ± 24%.

Compound `O=[N+]([O-])c1ccccc1S(=O)(=O)c1ccccc1[N+](=O)[O-]` registered a cell growth of 77.1 ± 18%.

`CCCCCCCCCCSCC(CO)NC(=O)/C=C/c1c(C)[nH]c(=O)[nH]c1=O` (centres undefined): the cell growth worked out at 107 ± 23%. `Nc1cc2[nH]cnc2c(=O)[nH]1` came in with a cell growth of 77.1 ± 7.5%. `COc1ccc(C2C(C)C(=O)C(C)C(c3ccc(OC)cc3)N2N=O)cc1` (centres undefined) gave a cell growth of 110 ± 23%. In the case of `CO[C@H]1/C=C\C=C(/C)C(=O)NC2=CC(=O)C(N)=C(C[C@@H](C)C[C@H](OC)[C@H](O)[C@@H](C)/C=C(\C)[C@@H]1OC(N)=O)C2=O` it was 29.6 ± 4.9%. Turning to `CN1CCN(CN2C(=O)C3C4C=CC(C3C2=O)C2C3C(=O)N(CN5CCN(C)CC5)C(=O)C3C42)CC1` (centres undefined), the cell growth came to 91.4 ± 32%. The compound `O=[N+]([O-])c1ccc(-c2cn(-c3ccc(Cl)cc3)cn2)cc1` gave a cell growth of 106 ± 23%.

Compound `CS(=O)(=O)c1nc(N)nc2nc[nH]c12` had a cell growth of 99.3 ± 19%.

The compound `CCCc1c(Cl)nc(Cl)nc1Cl` had a cell growth of 96.4 ± 19%.

`COC1=CC(=O)c2c(ccc3ncnc(N)c23)C1=O` had a cell growth of 79.1 ± 20%.

Turning to `CCOC(=O)c1ccc(-c2cc(C)no2)[nH]1`, the cell growth was 54.8 ± 10%. The figure for `CCCCOCc1cc(CN2CCN(C)CC2)c(O)c2ncccc12` is 85.3 ± 33%; for `CCN(CC)CCOc1ccccc1/C=C/c1noc2ccccc12` it is 79.3 ± 18%; for `OC(CBr)C(O)C(O)C(O)CBr` (centres undefined) it is 11.6 ± 4%. As for `Nc1ncnc2c1ncn2C1OC(CO)C(O)C1O` (centres undefined), the cell growth was 111 ± 13%. For the compound `CC1(C)CCCC2(C)C3=C(CCC12)C(=O)OC3` (centres undefined), the cell growth amounted to 84.4 ± 24%.

Regarding `CC1(C)N=C(N)N=C(N)N1c1ccc(CCCCc2ccc(Cl)cc2Cl)cc1`, the cell growth was 51.5 ± 9.2%. The figure for `Cc1cc(O)c2c(c1)C(=O)c1cc(O)cc(O)c1C2=O` is 107 ± 17%; for `Cn1cnc([N+](=O)[O-])c1Sc1nnnn1-c1ccccc1` it is 92.6 ± 24%; for `CC(C)(C)c1ccc(OC2CCO2)cc1` (centres undefined) it is 89.3 ± 19%. In the case of `C/C(=N\NC(=S)N1CCN(C2CCCCCC2)CC1)c1ccccn1` it was 14.7 ± 7.5%; in that of `OCCNCCN1CCN(CCCN2c3ccccc3Sc3ccc(C(F)(F)F)cc32)CC1`, 126 ± 42%. The compound `Nc1nc(-c2cccs2)cs1` showed a cell growth of 57.1 ± 11%. The figure for `CC1=C2C(=CO[C@H](C)[C@H]2C)C(=O)C(C(=O)O)=C1O` is 112 ± 18%; for `CCOC(=O)Nc1cc2c(c(N)n1)N=C(c1ccccc1)CN2` it is 89.9 ± 15%; for `O=c1[nH]c2ccc(O)cc2o1` it is 80.8 ± 13%.

Compound `COC1OC(COCc2ccc(Cl)cc2)C(OCc2ccc(Cl)cc2)C1O` (centres undefined) had a cell growth of 110 ± 26%. `CNC(=O)c1cc(NC(=O)N(CCC#N)CCN(C(=O)N[C@@H](Cc2ccccc2)C(=O)N[C@@H](CC(C)C)C(=O)NC)c2ccccc2)ccc1OC` had a cell growth of 98.9 ± 15%. In the case of `Fc1cccc(Cl)c1C1SCc2nc3ccccc3n21` (centres undefined) it was 22.8 ± 9.7%; in that of `NC(=S)N/N=C/c1ccc(OC(=O)COc2ccccc2Cl)cn1`, 90.5 ± 27%. `CC(C)C(C)C=CC(C)C1CCC2C3=CC=C4CC(O)CCC4(C)C3CCC21C` (centres undefined) returned a cell growth of 97.6 ± 23%.
